The campaign covered roughly 340,000 compounds. About 2,500 (0.74%) were called active.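 Rule for the calls: active = inhibition above about 55% (limit read from the data); inactive = the rest.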 This excerpt belongs to a sample that is enriched for actives.
assay: Gli-Sufu pathway antagonists, primary screen, luciferase luminescence, Sufu-KO-LIGHT cells, uHTS (AID 588413); details: Sufu-KO-LIGHT fibroblasts, Gli luciferase reporter luminescence; at 5 µM; hits give high values;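 note: 0% = DMSO-treated cells and 100% = wells with medium but no cells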

For `CCCCCCCCCCCCn1ccc(=N)cc1`, which inhibition is on record?
Its inhibition is 87.5% (active).

Which inhibition does the source give for `COc1ccc(NC(=O)c2cn(CCC#N)nc2-c2ccc([N+](=O)[O-])cc2)cc1` here?
The inhibition was 6.35% (inactive).

For `O=C1/C(=C\c2ccc3c(c2)OCO3)N2CCC1CC2`, which inhibition is on record?
Its inhibition is 16.5% (inactive).

For `CN(C)CC1Oc2ccccc2OC1(O)c1ccccc1` (stereo not given), which inhibition is on record?
The inhibition was -3.73% (inactive).

With `CCN(CC)CCOC(=O)c1cc2cc(COC)ccc2o1` as the compound, how does the inhibition read?
The inhibition was 0.39% (inactive).

With `CCC(C)(O)C(=O)OC1C(=O)OC2CC3C(C)=CC(=O)C(O)C3(C)C3C4(O)OCC23C1C(C)C4O` (stereo not given) as the compound, how does the inhibition read?
The inhibition was 82% (active).

For `CCOP(=O)(OCC)C(NC(=O)c1ccc(OC)cc1)C(Cl)(Cl)Cl` (stereo not given), which inhibition is on record?
The inhibition was -2.69% (inactive).

For `CC(C)CN1CCN(Cc2ccccc2C(F)(F)F)CC1CCO` (stereo not given), which inhibition is on record?
Its inhibition is 20.7% (inactive).

With `COC(=O)COc1cc(C)cc2oc(=O)c3c(c12)CCCC3` as the compound, how does the inhibition read?
Its inhibition is -1.17% (inactive).

Which inhibition does the source give for `CCOP(=O)(OCC)C(NC(=O)c1ccc(C)cc1)C(Cl)(Cl)Cl` (stereo not given) here?
The inhibition was 2.77% (inactive).

With `CNC(=O)Nc1ccc(C(O)(C(=O)OC)C(F)(F)F)cc1` (stereo not given) as the compound, how does the inhibition read?
The inhibition was 11.8% (inactive).

With `N[C@@H](Cc1c[nH]c2ccccc12)c1nnc(SCc2c(F)cccc2Cl)o1` as the compound, how does the inhibition read?
The inhibition was -1.34% (inactive).

For `C=CCN(CC=C)C(=O)Nc1ccc(OCC)cc1`, which inhibition is on record?
Its inhibition is -12.4% (inactive).

With `O=C1NC(=O)C(CCc2ccccn2)(Cc2cccc(Cl)c2Cl)C(=O)N1c1ccc(Br)cc1` (stereo not given) as the compound, how does the inhibition read?
The inhibition was 0.16% (inactive).

Which inhibition does the source give for `CC1=C2C(=O)C3C(CC=C4CC(OC5OC(O)C(O)C(O)C5CO)CCC43C)C2CCC12OC1CC(C)CNC1C2C` (stereo not given) here?
Its inhibition is -0.71% (inactive).

Which inhibition does the source give for `O=C(C1CC(=O)N(C2CCCC2)C1)N1CCC2(CC1)OCCO2` (stereo not given) here?
The inhibition was -2.84% (inactive).

With `CC1=CC(=Cc2sc3ccccc3[n+]2C)C=C(C)O1` as the compound, how does the inhibition read?
Its inhibition is 80.9% (active).

For `COc1ccc(-c2nn(CCC#N)cc2C(=O)Nc2ccc(C(C)=O)cc2)cc1`, which inhibition is on record?
Its inhibition is -28.4% (inactive).

With `COc1cc(-n2c(=S)[nH]c3ccc(C)cc3c2=O)c(Cl)cc1Cl` as the compound, how does the inhibition read?
Its inhibition is -14.6% (inactive).

For `COC(=O)C1=C(c2cc3ccccc3s2)C[C@@H]2CC[C@H]1N2C(=O)NC(C)C`, which inhibition is on record?
The inhibition was 9.18% (inactive).

For `CCOc1ccc(-c2cc(C)[n+](CCN(CC)CC)c(-c3ccc(OCC)cc3)c2)cc1`, which inhibition is on record?
Its inhibition is 77.8% (active).

Which inhibition does the source give for `O=C1C2(Cl)C3(Cl)C4(Cl)C(Cl)(Cl)C5(Cl)C3(Cl)C1(Cl)C5(Cl)C24Cl` (stereo not given) here?
Its inhibition is -3.44% (inactive).

For `Cc1cc(C)c2c(c1)NP(=S)(c1ccccc1)N2` (stereo not given), which inhibition is on record?
The inhibition was -6.68% (inactive).

With `O=C(O)CCn1cc(C=C2C(=O)NC(=S)NC2=O)c(-c2cccc(Br)c2)n1` as the compound, how does the inhibition read?
The inhibition was -2.59% (inactive).

Which inhibition does the source give for `CC(=O)OC1C2(CC3N4C(=O)C5(CO)SSC4(CC31O)C(=O)N5C)OC(C)C(C)(C)C2=O` (stereo not given) here?
The inhibition was 85.7% (active).

For `Cc1ccccc1NC(=O)COC(=O)c1cc(C)n(C2CC2)c1C`, which inhibition is on record?
Its inhibition is 0.92% (inactive).

For `CCOc1cccc(=NC2CCCCC2)c2c(C)[nH]c(C)c12`, which inhibition is on record?
Its inhibition is 79% (active).

With `Cc1ccnc(-n2c(C)cc(/C=C3\C(=O)NC(=S)N(C)C3=O)c2C)c1` as the compound, how does the inhibition read?
The inhibition was 7.71% (inactive).

Which inhibition does the source give for `CC(C)Nc1nc(Cl)nc(NC(C)C)n1` here?
The inhibition was 1.26% (inactive).

With `CC[C@H]1CC2CN3CCc4c([nH]c5ccccc45)C(C(=O)OC)(C2)C13` (stereo not given in full) as the compound, how does the inhibition read?
Its inhibition is 8.02% (inactive).

Source: PubChem BioAssay AID588413 (Sanford-Burnham Center for Chemical Genomics, 2011)
